The structures appear in SMILES notation. Measured potencies and affinities stand elsewhere. Records with an inconclusive call do not appear. Values without a mark were called inactive.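 Rule for the calls: active = signal loss with fitted half-maximal concentration at or below twice the top valid tested dose in every test run; inconclusive = runs disagree, flat 30 to 70% signal loss, or poor fit; inactive = all runs flat, opposite direction, or potency beyond limit.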

This experiment is described as follows: HEK293T cytotoxicity, dose response, cytotoxicity control for miR-122 modulator project, cell-based, inhibitor set, cherry-pick, set 2 (AID 720697).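 Note: 0% = median of neutral control wells and -100% = MG132 positive control wells.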 The settings on record: HEK293T viability, CellTiter-Glo luminescence, 48 h; series mostly up to 26 µM; activity change, negative = cytotoxicity: at the top concentration.
As for `CN1C(=O)c2cc(NC(=O)c3cccs3)ccc2OC[C@@H]2O[C@@H](CC(=O)N3CCOCC3)CC[C@H]21`, the “activity change, negative = cytotoxicity” value is 115% [at 23.5 µM].
On to `COCC(=O)N1C[C@H]2[C@@H](c3ccccc31)[C@H](CO)N2C(=O)Nc1ccccc1Cl`, for which the “activity change, negative = cytotoxicity” value was 72.2%.
The value for `CCN(C[C@@H]1[C@@H](c2ccc(C3=CCCCC3)cc2)[C@@H](CO)N1CC1CC1)C(C)=O` was 28.6%; that for `CO[C@@H]1CN(C)C(=O)c2ccc(NC(=O)c3nc4ccccc4s3)cc2OC[C@H](C)N(Cc2cccnc2)C[C@H]1C` was 16.9%.
The value for `CCCC(=O)Nc1ccc2c(c1)C(=O)N(C)[C@@H]1CC[C@H](CC(=O)NCCN3CCCCC3)O[C@H]1CO2` was -14.8%.
The value for `CO[C@H]1CN(C)C(=O)c2ccc(NS(C)(=O)=O)cc2OC[C@H](C)N(C(=O)CN(C)C)C[C@H]1C` was 100%.
Turning to `C/C=C/c1ccc2c(c1)O[C@H](CN(C)C(=O)c1cnccn1)[C@H](C)CN([C@H](C)CO)S2(=O)=O`, the “activity change, negative = cytotoxicity” value is 55.4%.
The value for `COCC(=O)N(C)C[C@H]1Oc2cc(C#Cc3cccnc3)ccc2S(=O)(=O)N([C@@H](C)CO)C[C@@H]1C` was 3.54%; that for `C/C=C/c1ccc([C@@H]2[C@@H](CN(C)C(=O)CC)N(C(=O)NC(C)C)[C@H]2CO)cc1` was 128%.
The value for `C/C=C/c1ccc([C@H]2[C@@H](CO)N(Cc3ccccn3)[C@H]2CNC(C)=O)cc1` was 156% [at 23.5 µM]; that for `CC(=O)N1[C@H](CO)[C@@H](c2ccccc2)[C@H]1CN(CC(C)C)C(=O)c1ccccn1` was 12.4% [at 23.5 µM]; that for `CN(C)CCCNC(=O)C[C@@H]1CC[C@@H]2[C@@H](COc3ccc(NC(=O)NC4CCCC4)cc3C(=O)N2C)O1` was 65.9% [at 23.5 µM].
For `COCC(=O)N(C[C@@H]1N[C@H](CO)[C@H]1c1ccc(-c2cccnc2)cc1)C(C)C`, the “activity change, negative = cytotoxicity” value was -13.9%.
Then `O=C(c1cccnc1)N1C[C@H]2[C@@H](c3ccccc31)[C@H](CO)N2C(=O)C1CCCC1`, with 94.1% [at 23.5 µM]; and `CCCNC(=O)N1[C@H](CO)[C@@H](c2ccccc2)[C@H]1CNC(=O)c1ccccc1`, with 70.2%.
Take `C/C=C/c1ccc2c(c1)O[C@H](CN(C)C(=O)NCCC)[C@H](C)CN([C@@H](C)CO)S2(=O)=O`: the “activity change, negative = cytotoxicity” value is 152%.
Then `O=C(NC[C@H]1N[C@H](CO)[C@@H]1c1ccc(-c2ccccc2F)cc1)c1ccccc1`, with 33.6%.
On to `CCCC(=O)Nc1ccc2c(c1)C(=O)N(C)[C@H]1CC[C@H](CC(=O)NCCN3CCCCC3)O[C@@H]1CO2`, for which the “activity change, negative = cytotoxicity” value is 27.1%.
Then `c1ccc(-n2nnnc2NCCc2c[nH]c3ccccc23)cc1`, with -23.7%.
Then `COc1ccc(C(C#N)Nc2ccc(C)cc2)cc1` (centres undefined), with 1.55%; and `Cc1ccccc1-c1ccc([C@@H]2[C@H](CO)N3CCCCN(C(=O)Nc4cccc(F)c4)C[C@@H]23)cc1`, with 140%.
Regarding `CN1C(=O)c2cc(NC(=O)c3cccc(F)c3)ccc2OC[C@H]2O[C@H](CC(=O)O)CC[C@H]21`, the “activity change, negative = cytotoxicity” value was 112%.
Then `O=C(CC(F)(F)F)N1C[C@H]2[C@@H](c3ccccc31)[C@H](CO)N2C(=O)Cc1cccnc1`, with 112%; and `COCC(=O)Nc1ccc2c(c1)C(=O)N(C)[C@@H]1CC[C@@H](CC(=O)NC3CCCC3)O[C@@H]1CO2`, with 69.4% [at 23.5 µM]; and `C/C=C/c1ccc2c(c1)O[C@@H](CN(C)CC1CCCC1)[C@H](C)CN([C@@H](C)CO)S2(=O)=O`, with 109%.
Then `CNC[C@H]1Oc2cc(C#CC3CCCC3)ccc2S(=O)(=O)N([C@H](C)CO)C[C@H]1C`, with 31.7%; and `C/C=C/c1ccc2c(c1)O[C@H](CN(C)C(=O)Cc1cccnc1)[C@H](C)CN([C@H](C)CO)S2(=O)=O`, with 132%.
The value for `COc1cc(C(=O)Nc2ccc(S(=O)(=O)N3CCCCC3C)cc2)cc(OC)c1OC` (centres undefined) was 45.2%; that for `C/C=C/c1ccc2c(c1)O[C@H](CN(C)C(=O)Nc1cccc(F)c1)[C@H](C)CN([C@@H](C)CO)S2(=O)=O` was 14.2%.
With `C[C@@H]1CN([C@@H](C)CO)C(=O)c2cc(NC(=O)Nc3cccc4ccccc34)ccc2O[C@@H](C)CCCCO[C@H]1CN(C)CC1CCCCC1`, the “activity change, negative = cytotoxicity” value is -48.5%.
Turning to `C[C@@H]1CN([C@@H](C)CO)C(=O)c2cccc(NS(C)(=O)=O)c2O[C@H]1CN(C)S(=O)(=O)c1ccc(Cl)cc1`, the “activity change, negative = cytotoxicity” value is 36.2%.
The value for `CN1C(=O)c2cc(NC(=O)c3cccs3)ccc2OC[C@@H]2O[C@H](CC(=O)NCCN3CCCCC3)CC[C@H]21` was 61.8%; that for `COC(=O)C[C@H]1CC[C@@H]2[C@@H](COc3ccc(NC(=O)c4cnccn4)cc3C(=O)N2C)O1` was 116%.
Then `O=c1c2cc(N3CCOCC3)ccc2[nH]c(=S)n1CCCN1CCCC1`, with 25.1%.
The value for `C[C@@H]1CN([C@@H](C)CO)S(=O)(=O)c2ccc(C3=CCCC3)cc2O[C@@H]1CN(C)C(=O)c1ccc(F)cc1` was 90.9%; that for `CC(=O)N(C[C@H]1N[C@H](CO)[C@@H]1c1ccc(-c2ccccc2)cc1)C(C)C` was 51.1%; that for `C[C@H]1CCCCO[C@H](CN(C)Cc2ccc3c(c2)OCO3)[C@@H](C)CN([C@@H](C)CO)C(=O)c2cc(NC(=O)Nc3cccc4ccccc34)ccc2O1` was 113%.
For `CCCNC(=O)C[C@@H]1CC[C@@H]2[C@H](COc3ccc(NC(=O)Nc4ccccc4F)cc3C(=O)N2C)O1`, the “activity change, negative = cytotoxicity” value was 55%.
The value for `C/C=C/c1ccc([C@@H]2[C@@H](CO)N(C(C)=O)[C@@H]2CN(CC)C(=O)CN(C)C)cc1` was 39.3%.

(Values after PubChem BioAssay AID720697 (Broad Institute, 2013).)
